This is a sample that favours compounds with a hit; in the whole collection about 0.27% have one here.
TRPML1 inh – blocks the human TRPML1 channel; Q9GZU1; hit rate 0.02% among 390,000; TRPML1-inducible cells, Ca2+ dye fluorescence, FDSS; hits give low values; inhibition of EC80 agonist-evoked calcium signal; AID 624415; activity change, negative = inhibition, % (no concentration beside the values); in the data active = activity change below about -50%; inconclusive = between about -30% and that limit;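 also: stimulus is agonist 54-4 at its EC80 concentration; % is scaled to controls: 0 for no effect and ±100 for the full control effect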
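Tet-induced TRPML1-DL cells loaded with Ca8 no-wash calcium dye were read kinetically on FDSS. Compound addition was followed by EC80 agonist 54-4 (4 uM final); inhibition was read over 110 s.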
TRPV1 ag – activates the human vanilloid receptor TRPV1; AID 540275; hit rate 0.19% among 320,000; Q8NER1; TRPV1-expressing cells, Fluo-8 calcium influx, agonist mode; activation, % at 8.33 µM; in the data active = activation above about 80%; inconclusive = between about 30% and that limit; also: 0% is about no effect
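TRPV1-expressing cells were cultured overnight at 35.5C and loaded with Fluo-8 calcium dye for 40 to 90 min at room temperature. After a 10 s baseline, compound was added and calcium influx was read kinetically for 3 min (ex 480/em 520 nm).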
TRPML1 agonist – human mucolipin-1 channel agonism; Q9GZU1; TRPML1-expressing cells, Ca2+ dye fluorescence, FDSS; activation, % (no concentration beside the values); hit rate 0.12% among 410,000; AID 624414; in the data active = activation above about 50%; inconclusive = mostly about 30% to 49%; also: 0% is about no effect
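In this qHTS format, compounds were pin-transferred onto Ca8-dye-loaded TRPML1-DL cells induced with Tet overnight, and intracellular Ca2+ fluorescence was recorded kinetically for 110 s after a 10 s baseline. A subsequent 4uM final 54-4 (EC80) addition followed by a second 110 s read served as the antagonist phase.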
TRPV1 potentiator – potentiators of human vanilloid receptor 1 (TRPV1); Q8NER1; TRPV1-expressing cells, Fluo-8 calcium influx, capsaicin EC20 potentiation; potentiation, % at 8.33 µM; hit rate 0.02% among 320,000; in the data active = potentiation above about 80%; inconclusive = between about 30% and that limit; also: 0% is about no effect
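Fluo-8 calcium influx in TRPV1-expressing cells, kinetic read (ex 480/em 520 nm). Compound added and read 3 min for agonist activity, followed by capsaicin at EC20 final and 2 min further read for enhancement.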
The depositor's hits bear a star; ? = inconclusive; / = no result given.

SMILES	TRPML1 inh	TRPV1 ag	TRPML1 agonist	TRPV1 potentiator
COc1ccc(C(=O)c2sc(Nc3cccc(OC)c3)c(C(=O)Nc3cccc(C)c3C)c2N)cc1	-20	2	61*	1
CCN1/C(=C/c2ccc3cccc(C)c3[n+]2CC)Sc2ccccc21	-11	/	58*	/
Cc1cc(C)c(-c2noc(C(=O)OC(C)(C)C)c2C(=O)OC(C)(C)C)c(C)c1	-3	2	53*	14
O=C(c1ccc(-n2c(SCc3cccc(F)c3)nc3ccccc3c2=O)cc1)N1CCOCC1	-2	87*	0	-9
CC(C)(C)c1ccc(OCCn2c(CCNC(=O)C3CCCCC3)nc3ccccc32)cc1	/	/	0	/
Cc1cc(CNC(=S)Nc2ccc(Br)cc2Cl)nn1C	19	94*	1	-22
COc1cc(N2Cc3ccccc3C2)ccc1C=O	0	-1	0	94*
CCC(=Nc1ccccc1)C1=C(O)CC(C)(C)CC1=O	/	9	/	105*
O=C(Nc1ccc(F)cc1)c1oc2ccccc2c1NC(=O)C1CC1	9	82*	2	-11
CCOc1cc(/C=C2\CCCc3c2nc2ccccc2c3C(=O)O)ccc1OC	-11	81*	78*	-6
O=C(NCCC1=CCCCC1)C1CCN(C(=O)N2CCOc3ccc(Cl)cc32)CC1	-9	/	0	/
COCCNC(=O)Cn1ncc2c(C)n(Cc3ccc(C)cc3)c(C)c2c1=O	-7	/	1	/
Cc1cccc(N2CCN(C(=O)c3cnn(-c4ccc(F)cc4F)c3C3CCN(C(=O)OC(C)(C)C)CC3)CC2)c1C	-63*	/	93*	/
O=C1c2cccc3c(N4CCCCC4)ccc(c23)C(=O)N1c1ccc(O)cc1	15	?	?	-3
CCCN1CNc2c(c(=O)[nH]c(=S)n2CCc2ccc(C)cc2)C1	/	/	0	/
Cc1ccc([N+](=O)[O-])c(C(=O)N/N=C/c2cccs2)c1	23	83*	-1	20
COc1cccc(CN(CC2CCCO2)S(=O)(=O)c2ccc(S(=O)(=O)N(C)C)cc2)c1 (centres undefined)	-11	12	87*	-11
CCOC(=O)/C(=C\C=C1/Sc2cc(OCC)c(OCC)cc2N1CC)C(C)=O	9	?	89*	-14
COc1cccc(NC(=O)C2CCN(C(=O)N3CC(C)Oc4ccccc43)CC2)c1 (centres undefined)	-18	/	1	/
CCN(CC)c1ccc(NC(=O)c2ccc3c(c2)OCO3)c(C)c1	21	82*	0	-20
COc1cc2c(c(OC)c1)C(c1cccc(F)c1F)CC(=O)N2 (centres undefined)	-13	/	57*	/
Cc1ccc(S(=O)(=O)Nc2ccccc2NS(=O)(=O)c2ccc(C)cc2)cc1	/	/	-1	/
Cc1cc(=O)n(-c2ccc(Cl)cc2)c(=O)[nH]1	3	-1	0	22
COc1ccc(N/C(N)=N/c2nc(C)cc(C)n2)cc1	-3	/	?	/
CCOC(=O)c1sc(NC(=O)Cn2nnc3sc4c(c3c2=O)CCCC4)nc1C	7	-2	5	7
SMILES	TRPML1 inh	TRPV1 ag	TRPML1 agonist	TRPV1 potentiator
CCCOc1ccc(OCCOCCNCc2ccccc2)cc1	4	1	0	10
CCOc1ccc(CCNC(=O)Cn2nc(C)n3c(cc4occc43)c2=O)cc1OCC	-9	/	-1	/
COc1ccc(OC)c(-c2oc3ccccc3c(=O)c2O)c1	-15	5	0	-8
CC(C)(C)OC(=O)N1CCC(c2c(C(=O)N3CCC(c4ccccc4)C3)cnn2-c2ccc(Cl)cc2)CC1 (centres undefined)	12	/	28	/
CCOC(=O)[C@H]1[C@H]2COc3ccc(OC)cc3[C@@H]2N2C(=O)c3cc(OC)ccc3NC(=O)[C@@]12C	80	97*	-1	5
COc1cccc(-c2noc(COc3ccccc3Cl)n2)c1	-8	/	1	/
CCN(CC)c1ccc2cc(-c3nnc(Nc4ccc(C)cc4)s3)c(=O)oc2c1	-28	?	67*	-3
Cc1ccc(-n2nc(C)c3c(C)c(CCC(=O)NCc4ccccc4)c(C)nc32)cc1	-15	82*	0	8
CC(C)(C)c1cc(NC(=O)c2cccc(S(=O)(=O)N3CCOCC3)c2)no1	11	80*	0	-7
Cc1ccc(CNC(=O)CO/N=C/c2ccc(C(C)(C)C)cc2)cc1	2	?	2	8

High-throughput results deposited in PubChem BioAssay by National Center for Advancing Translational Sciences (NCATS).
